Compound activity (PubChem BioAssay)
This is a sample that favours compounds with a hit; in the whole collection about 19% have one here.
IL1B secr inh: qHTS for Inhibitors of Inflammasome Signaling: IL-1-beta AlphaLISA Primary Screen. AID 743279, 2014. THP-1 LPS/ATP IL-1B secretion, AlphaLISA, 16 h; active compounds read low. activity change, % at 57.5 µM. actives 4.7% (n = 360,000); in the data active means activity change below about -50%; inconclusive means mostly about -30% to -49%
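THP-1 cells pretreated 1 hr with compounds (up to 57.5 uM final), then stimulated with LPS (250 ng/mL final) plus ATP (1.25 mM final); secreted IL-1B measured by AlphaLISA after 16 hr, decreased signal indicating inhibition.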
HT1080NT lethal: qHTS for induction of synthetic lethality in tumor cells producing 2HG: qHTS for the HT-1080-NT fibrosarcoma cell line | AID 686970, 2013 | Potency, µM (doses to about 46.1 µM), for the others: top-dose activity, negative = less viability, usual class: cytotoxic | HT-1080-NT fibrosarcoma viability, CellTiter-Glo ATP luminescence, 48 h | actives 1.6% (n = 360,000);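 further: NT is the 2HG producing partner of a matched IDH1 knockdown line; potency means the concentration at half of the fitted maximal effect; 0% = DMSO-treated cells and -100% = media-only wells without cells; nearly all actives have a fitted effect of over 55% in size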
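HT-1080-NT fibrosarcoma cells (2HG-overproducing), 750 cells/well in RPMI with 5% FBS, dosed after 2 h and incubated 48 h at 37C. CellTiter-Glo luminescence normalized to DMSO and no-cell wells; concentration-response curves fitted and classed.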
TDP1 cell noCPT: qHTS for Inhibitors of human tyrosyl-DNA phosphodiesterase 1 (TDP1): qHTS in cells in absence of CPT; actives 15% (n = 420,000); AID 686978, 2013; Potency, µM (doses to about 46.2 µM), for the others: top-dose activity change, negative = growth inhibition, usual class: inhibitors; DT40 Tdp1-/- hTDP1 cells, no CPT, ATP luminescence, 48 h; further: potency means the concentration at half of the fitted maximal effect; nearly all actives have a fitted effect of over 55% in size
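Growth of hTDP1-complemented DT40 Tdp1-knockout cells is measured by ATP luminescence after at least 48 hr compound exposure at 37 °C, with DMSO substituting for the 20 nM CPT used in the parallel screen.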
DT40 TDP1 CPT: qHTS for Inhibitors of human tyrosyl-DNA phosphodiesterase 1 (TDP1): qHTS in cells in presence of CPT; chicken DT40 Tdp1-/-;hTDP1 cells + 20 nM CPT, ATP luminescence, 48 h; Potency, µM (top dose mostly 46.2 µM), without a hit: top-dose activity change, negative = growth inhibition, usual class: inhibitors; actives 12% (n = 420,000); further: potency means the concentration at half of the fitted maximal effect; nearly all actives have a fitted effect of over 55% in size
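Cell growth measured by CellTiter-Glo luminescence after a minimum 48 h, 37 C compound exposure with 20 nM CPT in Tdp1-knockout DT40 cells stably expressing hTDP1, seeded 400/well; qHTS titration format.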
HT1080 IDH1KD tx: qHTS for induction of synthetic lethality in tumor cells producing 2HG: qHTS for the HT-1080-IDH1KD cell line. HT-1080 IDH1 knockdown viability, ATP luminescence, 48 h. Potency, µM (titrated, usually from 46.1 µM), for inactives: at the top dose activity, negative = toxicity, most hits filed as cytotoxic. actives 2% (n = 360,000). AID 686971, 2013;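 further: potency means the concentration at half of the fitted maximal effect; 0% = DMSO wells and -100% = cell-free medium wells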
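Knockdown cells (IDH1KD HT-1080) received compounds 2 h after plating at 750 cells/well and were kept 48 h at 37 °C in 5% FBS RPMI. A CellTiter-Glo luminescence read gave % activity for curve fitting.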
Active calls of the source: *. Unless noted, the call rests on the fitted dose curve; in most records, active means well fitted curve in the direction sought with a large enough effect; inconclusive means small, poorly fitted or top-dose-only effect, or another doubt; inactive means no such curve, though single readings can be large; an effect the other way counts as inactive or inconclusive. Unless noted, on the % scale 0 is the no-effect control and ±100 the full control effect.

What do the screens show for `Cc1cccc(C)c1NC(=O)C(CCc1ccccc1)n1c(=O)c(-c2ccccc2)nc2ccccc21` (centres undefined)?
IL1B secr inh: -4; HT1080NT lethal: inconclusive; TDP1 cell noCPT: 4.1µM*; DT40 TDP1 CPT: 3.3µM*; HT1080 IDH1KD tx: inconclusive

How did Cc1c(Cl)ccc2c(C(=O)NCCN3CCCCC3)cc(-c3ccccn3)nc12 do in these assays?
IL1B secr inh: -97*; HT1080NT lethal: inconclusive; TDP1 cell noCPT: 9.2µM*; DT40 TDP1 CPT: inconclusive; HT1080 IDH1KD tx: 23µM*

Results for COc1ccc(NC(=O)C(C2CC2)n2c(=O)c(-c3ccccc3)nc3ccccc32)cc1 (centres undefined) ?
IL1B secr inh: -17; HT1080NT lethal: 1%; TDP1 cell noCPT: 15µM*; DT40 TDP1 CPT: inconclusive; HT1080 IDH1KD tx: 0%

Results for O=C1C=C(c2ccccc2Oc2ccccc2)C[C@@H](c2ccc(F)cc2)C1 ?
IL1B secr inh: -25; HT1080NT lethal: inconclusive; TDP1 cell noCPT: inconclusive; DT40 TDP1 CPT: inconclusive; HT1080 IDH1KD tx: inconclusive

Results for O=C(COc1cccc(Cl)c1)Nc1nc(-c2ccc(S(=O)(=O)N3CCOCC3)cc2)cs1 ?
IL1B secr inh: -2; HT1080NT lethal: -2%; TDP1 cell noCPT: 12µM*; DT40 TDP1 CPT: 21µM*; HT1080 IDH1KD tx: -5%

How did CN(C)c1ccc(CNC(=O)c2ccccc2NC(=O)c2nsc3ccccc23)cc1 do in these assays?
TDP1 cell noCPT: 13µM*; DT40 TDP1 CPT: 16µM*

Results for CCc1ccc(NC(=O)C(=O)NCC(c2ccc3c(c2)OCO3)N2CCOCC2)cc1 (centres undefined) ?
TDP1 cell noCPT: -9%; DT40 TDP1 CPT: 0%

Results for Cc1cc(C)nc(NC(=O)Nc2ccc(F)cc2F)n1 ?
IL1B secr inh: -24; HT1080NT lethal: 29%; TDP1 cell noCPT: 21%; DT40 TDP1 CPT: 2%; HT1080 IDH1KD tx: inconclusive

How did COCCn1c(-c2ccc3ccccc3c2)nc2c1c(=O)[nH]c(=O)n2CC(C)C do in these assays?
IL1B secr inh: -2; HT1080NT lethal: -12%; TDP1 cell noCPT: 23µM*; DT40 TDP1 CPT: inconclusive; HT1080 IDH1KD tx: -12%

How did CCCN(CCC)CC(O)Cn1cc(/C=C/C(=O)c2ccc(OC)cc2)c2ccccc21 (centres undefined) do in these assays?
TDP1 cell noCPT: 5.2µM*; DT40 TDP1 CPT: inconclusive

How did Clc1ccc(C#Cc2cccnc2)cc1 do in these assays?
IL1B secr inh: 23; HT1080NT lethal: 25%; TDP1 cell noCPT: 4%; DT40 TDP1 CPT: -20%; HT1080 IDH1KD tx: 21%

What do the screens show for `COc1ccc(N=C2SC(C(N)=O)CC(=O)N2CCc2ccc(OC)c(OC)c2)cc1` (centres undefined)?
IL1B secr inh: -1; HT1080NT lethal: -6%; TDP1 cell noCPT: -13%; DT40 TDP1 CPT: -28%; HT1080 IDH1KD tx: -5%

How did Cc1ccc(NS(=O)(=O)c2ccc3c(c2)CC(C)N3C(=O)C2CCC2)cc1Cl (centres undefined) do in these assays?
TDP1 cell noCPT: 10µM*; DT40 TDP1 CPT: 16µM*

What do the screens show for `CC(C)(C)S(=O)N1Cc2cc(C(=O)NCC(F)(F)F)nc(-c3cccc(-c4cccc(F)c4)c3)c2[C@H]1CCO` (some centres undefined)?
IL1B secr inh: inconclusive; HT1080NT lethal: -19%; TDP1 cell noCPT: 21µM*; DT40 TDP1 CPT: inconclusive; HT1080 IDH1KD tx: -28%

What do the screens show for `CCCCN(CC)Cc1ccc(CNC(=S)Nc2ccc(C)cc2Cl)o1`?
IL1B secr inh: -62*; HT1080NT lethal: inconclusive; TDP1 cell noCPT: 18µM*; DT40 TDP1 CPT: 16µM*; HT1080 IDH1KD tx: -27%

Results for CC(C)NC(=O)CSc1nc2ccccc2c(=O)n1CCCOC(C)C ?
IL1B secr inh: 0; HT1080NT lethal: 0%; TDP1 cell noCPT: -19%; DT40 TDP1 CPT: -7%; HT1080 IDH1KD tx: -2%

What do the screens show for `O=C(O)COc1ccccc1/C=C1\C(=O)Nc2ccc(Br)cc21`?
IL1B secr inh: 29; HT1080NT lethal: 1%; TDP1 cell noCPT: 5%; DT40 TDP1 CPT: 12%; HT1080 IDH1KD tx: 6%

What do the screens show for `COC(=O)C1=C(C)N(Cc2ccccc2)C(=NCCc2c[nH]c3ccccc23)N[C@H]1c1cccc(C(F)(F)F)c1`?
IL1B secr inh: -50*; HT1080NT lethal: -28%; TDP1 cell noCPT: 16µM*; DT40 TDP1 CPT: inconclusive; HT1080 IDH1KD tx: -19%

Results for CC1=CC(=C2C(=O)c3ccccc3C2=O)C=C(C)N1Cc1ccco1 ?
IL1B secr inh: -62*; HT1080NT lethal: -1%; TDP1 cell noCPT: 21µM*; DT40 TDP1 CPT: -22%; HT1080 IDH1KD tx: -14%

What do the screens show for `Cc1ccc(-c2noc(CN(C3CCCCC3)S(=O)(=O)c3ccc(Cl)cc3)n2)cc1`?
TDP1 cell noCPT: inconclusive; DT40 TDP1 CPT: 26µM*

What do the screens show for `COC(=O)c1ccccc1COc1cccn2c(N(C)C(=O)CCC3CCCC3)c(C)nc12`?
IL1B secr inh: -15; HT1080NT lethal: -15%; TDP1 cell noCPT: inconclusive; DT40 TDP1 CPT: inconclusive; HT1080 IDH1KD tx: -19%

Results for COc1ccccc1NC(=O)c1cccc2c(Br)cccc12 ?
IL1B secr inh: 9; HT1080NT lethal: -3%; TDP1 cell noCPT: inconclusive; DT40 TDP1 CPT: -28%; HT1080 IDH1KD tx: -1%

Results for CC(C)CC(=O)Nc1nc2c(s1)CC(C(C)(C)C)CC2 (centres undefined) ?
TDP1 cell noCPT: 15µM*; DT40 TDP1 CPT: 16µM*

What do the screens show for `Nc1nc(=O)n(C2CC(O)C(CO)O2)cc1Cl` (centres undefined)?
IL1B secr inh: 10; HT1080NT lethal: inconclusive; TDP1 cell noCPT: -26%; DT40 TDP1 CPT: inconclusive; HT1080 IDH1KD tx: 6%

How did CN(C)CCCN(C(=O)COc1ccccc1)c1nc2cc3c(cc2s1)OCCO3 do in these assays?
IL1B secr inh: -1; HT1080NT lethal: -1%; TDP1 cell noCPT: -30%; DT40 TDP1 CPT: -7%; HT1080 IDH1KD tx: 1%

How did C=CCC[C@H](Cc1ccc(F)cc1)C(=O)OC[C@H](C)NC(=O)[C@@H](CC=C)CC(=O)N[C@H](CO)Cc1ccccc1 do in these assays?
IL1B secr inh: -2; HT1080NT lethal: -17%; TDP1 cell noCPT: inconclusive; DT40 TDP1 CPT: inconclusive; HT1080 IDH1KD tx: -11%

What do the screens show for `Cc1nc2c(C(=O)N3CCN(c4ccccn4)CC3)cnn2c(C)c1Cc1cccc(Cl)c1`?
IL1B secr inh: 13; HT1080NT lethal: inconclusive; TDP1 cell noCPT: 23µM*; DT40 TDP1 CPT: inconclusive; HT1080 IDH1KD tx: inconclusive

Results for COCc1cc(CN2CCCC(C(=O)c3cccc(C(F)(F)F)c3)C2)ccc1OC (centres undefined) ?
IL1B secr inh: -8; HT1080NT lethal: 4%; TDP1 cell noCPT: inconclusive; DT40 TDP1 CPT: inconclusive; HT1080 IDH1KD tx: 9%
